Source: PubChem
GLD-1 TGE inh = GLD-1/TGE RNA complex disruptors, primary screen, biochemical, fluorescence polarization; purified GLD-1 + fluorescein TGE RNA; actives 0.44% (n = 320,000); inhibition, % at 5.96 µM;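 active means percent inhibition above a per-plate cutoff, the plate mean of test compounds plus 3 SD, cut at about 30% in these data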
E coli Lon inh = inhibitors of E. coli Lon protease, primary screen, biochemical, fluorescence polarization; inhibition, % at 7.94 µM; purified E. coli Lon protease; P0A9M0; actives 0.42% (n = 360,000); AID 602123, 2011; in the data active means inhibition above about 13%, passing the limit was not always enough
LANA-H2A inh = blockers of LANA interaction with H2A/H2B – biochemical, FP readout, HTS, primary screen; inhibition, % (concentration not given with the values); actives 0.6% (n = 320,000); Protein LANA1 (Human herpesvirus 8 type P (isolate GK18)), Q9QR71; cell-free LANA-H2A/H2B peptide, fluorescence polarization; in the data active means inhibition mostly above about 10%, no sharp cut-off; inactive means mostly below about 6.7%
EBV gp42 inh = Epstein-Barr virus gp42 inhibitors, primary screen, biochemical, uHTS, fluorescence polarization; Glycoprotein 42 (Epstein-Barr virus (strain AG876)), Q1HVG2; Fluorescence polarization binding assay, mP read-out; inhibition, % (tested at 21.74 µM); actives 0.42% (n = 220,000); AID 1085, 2008; in the data active means inhibition above about 50%
Keap1 Nrf2 FP = Keap1-Nrf2 protein-protein interaction inhibitors, primary screen, biochemical, fluorescence polarization, single point | actives 0.15% (n = 340,000) | Keap1 Kelch-Nrf2 peptide fluorescence polarization, 1536-well | inhibition, % at 9.4 µM; in the data active means inhibition above about 12%;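 further: human Keap1 Kelch domain with fluorescein labeled Nrf2 9mer peptide probe; higher means more block of Keap1 binding to Nrf2 peptide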
Target sequence (Q14145 whole entry, looked up, the tested form may be a part): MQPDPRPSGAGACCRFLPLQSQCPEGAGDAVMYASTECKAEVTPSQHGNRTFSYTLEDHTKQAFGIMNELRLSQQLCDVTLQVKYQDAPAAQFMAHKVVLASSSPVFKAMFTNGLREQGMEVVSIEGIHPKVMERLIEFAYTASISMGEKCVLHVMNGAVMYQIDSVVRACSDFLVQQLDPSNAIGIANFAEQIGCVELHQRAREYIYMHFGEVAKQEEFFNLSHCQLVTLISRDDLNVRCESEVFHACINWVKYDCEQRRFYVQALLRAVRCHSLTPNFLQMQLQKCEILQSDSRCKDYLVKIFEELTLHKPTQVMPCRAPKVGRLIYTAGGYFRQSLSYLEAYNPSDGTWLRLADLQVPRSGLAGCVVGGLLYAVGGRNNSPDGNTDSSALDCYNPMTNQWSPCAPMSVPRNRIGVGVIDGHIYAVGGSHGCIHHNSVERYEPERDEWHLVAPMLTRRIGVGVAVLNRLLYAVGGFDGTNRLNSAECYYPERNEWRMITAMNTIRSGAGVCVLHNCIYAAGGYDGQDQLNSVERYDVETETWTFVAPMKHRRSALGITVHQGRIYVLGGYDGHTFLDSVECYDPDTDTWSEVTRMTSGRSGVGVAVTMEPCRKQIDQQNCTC
C-LANA FP = inhibitors of KSHV C-LANA binding to DNA, primary screen, biochemical, fluorescence polarization, FAM-LBS DNA, MBP-C-LANA, single point | Kaposi's sarcoma herpesvirus LANA C-terminal domain (residues 932-1162) DNA binding | inhibition, % at 9 µM | actives 0.078% (n = 340,000);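 active means highest replicate inhibition at or above 60% at 9 µM, even if other replicates fall short; inactive means all replicates below 60% inhibition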
eLon confirm = E. coli Lon protease inhibitor retest, confirmation, biochemical, fluorescence polarization. shares compounds with E coli Lon inh. purified E. coli Lon. inhibition, % at 7.94 µM. actives 31% (n = 1,400); in the data active means inhibition above about 16%
Of the large screens only hits and unclear results are named; the others gave an inactive call (follow-up assays come after a bar, where shown). A selection: hits, their analogues and other compounds. The true share with any hit is near 1.5%.

Cc1cc(NC(=O)c2ccc(F)cc2F)n(-c2nc3ccccc3[nH]2)n1	none
c1ccc(Cn2ncc3c(N4CCN(c5ccccc5)CC4)ncnc32)cc1	none (no result: GLD-1 TGE inh, LANA-H2A inh, EBV gp42 inh, Keap1 Nrf2 FP, C-LANA FP)
CCCC(=O)C1=C(O)C(C(=O)OC)C(C)(C)CC1=Nc1ccc(N)cc1 (stereo unspecified)	none
CSCCC(NS(=O)(=O)c1cccc(C(F)(F)F)c1)C(=O)N1CCN(C(=O)c2ccco2)CC1 (stereo unspecified)	E coli Lon inh 52 (no result: GLD-1 TGE inh, LANA-H2A inh, EBV gp42 inh) | eLon confirm inactive
COc1ccc(OC)c(-c2cc(C(=O)N/N=C/c3ccc(F)cc3)c3ccccc3n2)c1	none (no result: EBV gp42 inh, Keap1 Nrf2 FP, C-LANA FP)
O=C(CSc1nnc(Cc2ccccc2)n1Cc1ccco1)NC12CC3CC(CC(C3)C1)C2	none
Cc1ccsc1C(=O)N1CCN(c2ncc(C(F)(F)F)cc2Cl)CC1	E coli Lon inh 23 (no result: EBV gp42 inh) | eLon confirm inactive
Nc1ccc2nc3c(=O)n(CCc4ccccc4)c(=O)[nH]c3nc2c1	GLD-1 TGE inh 191, E coli Lon inh 191, EBV gp42 inh 174 (no result: Keap1 Nrf2 FP, C-LANA FP) | eLon confirm 132
CCOC(=O)c1sc(NC(=O)C2CC(=O)N(c3ccccc3OC)C2)nc1C (stereo unspecified)	none (no result: EBV gp42 inh)
COc1cc(C(=O)NC(=S)Nc2ccc([N+](=O)[O-])cc2C)cc(OC)c1OC	none
c1ccc(Nc2ccccc2Nc2ccccn2)nc1	GLD-1 TGE inh 141.3, E coli Lon inh 33.1 | eLon confirm inactive
O=C(Oc1ccc2c(c1)OCC2=O)c1ccccc1	E coli Lon inh 19 | eLon confirm 23
N#CC(C#N)=C1C=CC=CN1/C(=C\c1ccccc1)C(=O)c1cccs1	E coli Lon inh 25.2 | eLon confirm inactive
COC(=O)N/N=C\c1cc2c(cc1Br)OCO2	E coli Lon inh 18 | eLon confirm inactive
N=c1c2c(-c3ccccc3)c(-c3ccccc3)n(Cc3ccco3)c2ncn1CCCN1CCOCC1	E coli Lon inh 14 | eLon confirm inactive
NC(=O)c1ccc2c(=O)c(O)c(-c3cc(Cl)c(N)c(Cl)c3)[nH]c2c1	E coli Lon inh 52 (no result: EBV gp42 inh) | eLon confirm 19
O=C(COC(=O)c1ccc2ccccc2c1)NCCCc1ccccc1	none
C[N+](C)(CC#N)C/C=C\c1ccccc1	none
O=S(=O)(c1cnc[nH]1)N1CCN(c2ccc(Cl)cc2)CC1	none
O=c1[nH]c(-[n+]2ccc3ccccc3c2)c(/C=N/N=C(\[O-])c2ccccc2)s1	GLD-1 TGE inh 137, E coli Lon inh 43 (no result: EBV gp42 inh) | eLon confirm inactive
O=c1[nH]c2ccccc2nc1/C=C/c1ccccc1	E coli Lon inh 14 | eLon confirm inactive
Cc1ccccc1OCCNc1cc(N2CCCCC2)ccc1[N+](=O)[O-]	E coli Lon inh 14.9 | eLon confirm inactive
COC(=O)c1ccc(CSc2nnc(C)s2)cc1	none (no result: EBV gp42 inh)
COc1cc(NC(=O)c2cccc3c(-c4cccnc4)coc23)cc(OC)c1OC	none (no result: GLD-1 TGE inh, LANA-H2A inh, EBV gp42 inh, Keap1 Nrf2 FP, C-LANA FP)
Cc1cc2cc(CNC(=O)c3ccc(S(=O)(=O)N4CCCCC4)cc3)ccc2n1C	E coli Lon inh 16.0 | eLon confirm inactive
CCOC(=O)c1cnn(Cc2cccc(Cl)c2)c1C	none
C=C(C)c1cccc(C(C)(C)NC(=O)Nc2ccc(OC)nc2)c1	GLD-1 TGE inh 83, E coli Lon inh 46 (no result: EBV gp42 inh) | eLon confirm 18
Cn1cccc1C1Nc2ccccc2NC2=C1C(=O)CC(C)(C)C2 (stereo unspecified)	E coli Lon inh 39 | eLon confirm inactive
CCN(c1cccc(C)c1)S(=O)(=O)c1ccc2[nH]c(=O)c(=O)[nH]c2c1	none
Cc1nc(Nc2ccc(Cl)cc2)c(C#N)c(=O)[nH]1	E coli Lon inh 19.1 (no result: EBV gp42 inh) | eLon confirm inactive
CCOC(=O)c1c(C)oc2c1c(C=NCCC(=O)O)c(O)c1ccccc12	E coli Lon inh 15 | eLon confirm 30
CC(C)CN(C(=O)CSc1nnc(C2CC2)n1-c1ccccc1)C1CCS(=O)(=O)C1 (stereo unspecified)	E coli Lon inh 55.9 (no result: EBV gp42 inh) | eLon confirm 54.9
O=C(Cn1ccc2ccccc2c1=O)NCC(=O)N1CCN(c2ccc(F)cc2)CC1	E coli Lon inh 23 (no result: EBV gp42 inh) | eLon confirm inactive
CCC(C)c1ccc(NC(=O)c2cccnc2)cc1 (stereo unspecified)	none
COc1ccc(N(C)C(=O)c2cc3c(s2)-c2ccc(Cl)cc2S(=O)(=O)C3)c(OC)c1	E coli Lon inh 20.1 (no result: EBV gp42 inh) | eLon confirm inactive
Cc1cc(C)n(C(=O)CNC(=O)c2cccc(F)c2)n1	none (no result: GLD-1 TGE inh, LANA-H2A inh, EBV gp42 inh)
O=C(CSc1nc2ccccc2s1)NC1CCCC1	E coli Lon inh 23 | eLon confirm inactive
Cc1c(N/C(=N/S(=O)(=O)c2cc([N+](=O)[O-])ccc2Cl)c2ccccc2)c(=O)n(-c2ccccc2)n1C	E coli Lon inh 19 | eLon confirm inactive
Oc1ccc(/C=N/Nc2cc(N3CCOCC3)nc(N3CCOCC3)n2)cc1	none (no result: EBV gp42 inh)
O=C(CS(=O)(=O)c1cn(Cc2ccc(Cl)cc2)c2ccccc12)N1CCCC1	none
N#CC12COC3(CCCCC3C1(C#N)C#N)OC2=N (stereo unspecified)	GLD-1 TGE inh 74, E coli Lon inh 46, Keap1 Nrf2 FP inconclusive | eLon confirm inactive
Cc1cc2nc(C3CCCCC3)c(Cc3ccccc3)n2c(C)c1Br	none (no result: GLD-1 TGE inh, LANA-H2A inh, EBV gp42 inh, Keap1 Nrf2 FP, C-LANA FP)
O=C(Nc1ccccc1C(=O)OCC(=O)N1CCc2ccccc2C1)c1ccco1	none
Cc1[nH]c2ccc3c(ncn3CCC#N)c2c1C	E coli Lon inh 29 | eLon confirm inactive
COc1ccc(-c2ccc(C(=O)N3CCN(C)CC3)c3occc23)c(C)c1	none (no result: GLD-1 TGE inh, LANA-H2A inh, EBV gp42 inh, Keap1 Nrf2 FP, C-LANA FP)
Oc1cc(Nc2cccnc2)cc2cccnc12	none (no result: EBV gp42 inh)
CC(C)Cc1ccc(CN2C(C)C(=O)N(Cc3cn(Cc4ccco4)nn3)CCS2(=O)=O)cc1 (stereo unspecified)	none (no result: GLD-1 TGE inh, LANA-H2A inh, EBV gp42 inh, Keap1 Nrf2 FP, C-LANA FP)
NC(=O)c1c(NC(=O)CSc2nnc(Cc3ccccc3)n2Cc2ccco2)sc2c1CCC2	E coli Lon inh 22 | eLon confirm inactive
CC(=O)c1ccc2c(c1)c(C#N)c1ccccc1[n+]2[O-]	E coli Lon inh 95.8 (no result: GLD-1 TGE inh, LANA-H2A inh, EBV gp42 inh) | eLon confirm 88.3
COc1ccc(/C=C2\SC(=O)N(CCC(=O)N(C)C3CCS(=O)(=O)C3)C2=O)cc1 (stereo unspecified)	none (no result: EBV gp42 inh)
CN(Cc1ccco1)C(=O)c1cc2c(s1)-c1ccc(Cl)cc1S(=O)(=O)C2	none (no result: EBV gp42 inh)
CCOc1ccc(N=Cc2ccc(N(C)C)cc2)c(O)c1	E coli Lon inh 126 (no result: GLD-1 TGE inh, LANA-H2A inh, EBV gp42 inh, Keap1 Nrf2 FP, C-LANA FP) | eLon confirm 78
